Data from PubChem BioAssay (EPA / NIEHS).
Calls of active or inactive are those of the source. The calls were made as follows: active = hit-call score of the fitted dose curve at least 0.9, where 1 is the maximum; inactive = score below 0.9.

Assay: CCTE_Mundy_HCI_Cortical_Synap_Neur_Matur_NeuriteLength: CCTE's Synaptogenesis and Neurite Maturation Assay in rat cortical cells for Neurite Length, Mundy Lab (AID 2284214)
Protocol: CCTE_Mundy_HCI_Cortical_Synap&Neurite_Matur is a multiplexed, cell-based-readout assay that uses rat primary cortical cells with measurements taken at 288.33 hours after chemical dosing in a microplate: 96-well plate.CCTE_Mundy_HCI_Cortical_Synap_Neur_Matur_NeuriteLength is one of eight components of the CCTE_Mundy_HCI_Cortical_Synap&Neurite_Matur assay. It measures synaptogenesis and neurite maturation related to neurite length using High Content Imaging of fluorescently labelled markers.[…] Using a type of morphology reporter, loss -of-signal activity can be used to understand developmental effects.
Cells are plated onto 96 well plates and allowed 2 hr for attachment to the substrate. At days in vitro (DIV) 5, Cytosine Arabinoside (AraC) is added to arrest glial cell growth. Chemicals are dosed and a media change is performed at DIV 7 of differentiation and is continued through DIV 12 when the experiment is terminated. Cells are fixed with […] and Hoechst Dye. Cells are stained using Millipore Mouse anti-MAP2MAB3418 (1:800) and Millipore Rabbit anti-Synaptophysinsc-1750 (1:250) primary antibodies and Alexa Fluor-488 goat anti-mouse and AlexaFluor-546 goat anti-rabbit secondary antibodies to label neuronal cell nuclei, synapses and neurites. A Cellomics ArrayScan VTi HCS Reader is used for automated image acquisition and analysis of neurite outgrowth.
With `CN(C)C(=O)C(CCN1CCC(O)(c2ccc(Cl)cc2)CC1)(c1ccccc1)c1ccccc1` the AC50 was 3.22 µM (active).
With `[Cl-].[Cl-].[NH2-].[NH2-].[Pt+4]` the outcome was “inactive”.
With `NC(N)=Nc1nc(CSCCC(N)=NS(N)(=O)=O)cs1` the outcome was “inactive”.
In the case of `C[C@H](CS)C(=O)N1CCC[C@H]1C(=O)O`, the outcome is reported as “inactive”.
For `CC1(C)S[C@@H]2[C@H](NC(=O)[C@H](N)c3ccc(O)cc3)C(=O)N2[C@H]1C(=O)O`, the outcome was “inactive”.
For `CN(C)CCC(c1ccc(Cl)cc1)c1ccccn1` (stereo not given), the outcome was “inactive”.
In the case of `CC(C)(C)NCC(O)c1cc(O)cc(O)c1` (stereo not given), the outcome is reported as “inactive”.
In the case of `Cc1c(O)cccc1C(=O)N[C@@H](CSc1ccccc1)[C@H](O)CN1C[C@H]2CCCC[C@H]2C[C@H]1C(=O)NC(C)(C)C`, the AC50 is reported as 4.56 µM (active).
For `CC1(C)S[C@@H]2[C@H](NC(=O)[C@H](N)c3ccccc3)C(=O)N2[C@H]1C(=O)O`, the outcome was “inactive”.
In the case of `CNCCC(Oc1ccc(C(F)(F)F)cc1)c1ccccc1` (stereo not given), the AC50 is reported as 6.03 µM (active).
